# About 410 targets per protein were measured; listed, in parts, are those with the strongest signals and a random draw of the rest.
# B1: F17-L (Escherichia coli) (protein)
# chain: GPDDYVPSQIAVNTSTLPGVVIGPADAHTYPRVIGELAGTSNQYVFNGGAIALMRGKFTPALPKIGSITYTFHQGNSRDSSDFDIYDIGVSGLGIIIGMAGYWPATPLVPINSSGIYIDPVGANTNPNTYNGATASFGARLFVAFVATGRLPNGYITIPTRQLGTILLEAKRTSLNNKGLTAPVMLNGGRIQVQSQTHHHHHH
# Legend:
# Experiment in all cases: glycan array binding signal (z-score within array); higher = stronger binding
# Details in all cases: glycan notation: IUPAC condensed, linker removed
# [1] = biological target: Fuc(a1-2)Gal(b1-3)GalNAc(b1-3)Gal
# Outline: (§1)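 Columns mapping to the same glycan were averaged after glycan names were converted to IUPAC-condensed notation. The data come from 3228 arrays in the Consortium for Functional Glycomics database, limited to those with an available protein sequence. Binding is reported as a within-array Z-score averaged across arrays of one protein sequence and across linkers.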
# [2] = biological target: Fuc(a1-2)Gal(b1-3)GlcNAc(b1-3)Gal(b1-4)Glc
# Outline: as §1
# [3] = biological target: Fuc(a1-2)Gal(b1-4)[Fuc(a1-3)]GlcNAc(b1-3)[Neu5Ac(a2-6)Gal(b1-4)GlcNAc(b1-6)]Gal(b1-4)Glc
# Outline: as §1
# [4] = biological target: Fuc(a1-2)[Gal(a1-3)]Gal(b1-4)GlcNAc(b1-2)Man
# Outline: as §1
# [5] = biological target: Fuc(a1-2)[GalNAc(a1-3)]Gal(b1-3)GalNAc(b1-3)Gal(a1-4)Gal(b1-4)Glc
# Outline: as §1
# [6] = biological target: Fuc(a1-2)[GalNAc(a1-3)]Gal(b1-3)GlcNAc(b1-2)Man(a1-3)[Fuc(a1-2)[GalNAc(a1-3)]Gal(b1-3)GlcNAc(b1-2)Man(a1-6)]Man(b1-4)GlcNAc(b1-4)GlcNAc
# Outline: as §1
# [7] = biological target: Fuc(a1-3)[Gal(b1-4)]GlcNAc(b1-2)Man(a1-3)[Fuc(a1-3)[Gal(b1-4)]GlcNAc(b1-2)Man(a1-6)]Man(b1-4)GlcNAc(b1-4)GlcNAc
# Outline: as §1
# [8] = biological target: Gal(a1-3)Gal(b1-3)GlcNAc(b1-3)GalNAc
# Outline: as §1
# [9] = biological target: Gal(a1-3)Gal(b1-3)[Fuc(a1-4)]GlcNAc(b1-2)Man(a1-3)[Gal(a1-3)Gal(b1-3)[Fuc(a1-4)]GlcNAc(b1-2)Man(a1-6)]Man(b1-4)GlcNAc(b1-4)GlcNAc
# Outline: as §1
# Gal(a1-3)GalNAc = biological target: Gal(a1-3)GalNAc
# Outline: as §1
# Gal(a1-4)Gal(b1-4)GlcNAc = biological target: Gal(a1-4)Gal(b1-4)GlcNAc
# Outline: as §1
# [10] = biological target: Gal(a1-4)Gal(b1-4)GlcNAc(b1-2)Man(a1-3)[Gal(a1-4)Gal(b1-4)GlcNAc(b1-2)Man(a1-6)]Man(b1-4)GlcNAc(b1-4)GlcNAc
# Outline: as §1
# [11] = biological target: Gal(a1-4)Gal(b1-4)GlcNAc(b1-3)Gal(b1-4)Glc
# Outline: as §1
# Gal(b1-2)Gal = biological target: Gal(b1-2)Gal
# Outline: as §1
# [12] = biological target: Gal(b1-3)GlcNAc(b1-3)Gal(b1-4)Glc
# Outline: as §1
# [13] = biological target: Gal(b1-3)[Fuc(a1-4)]GlcNAc(b1-2)Man(a1-3)[Gal(b1-3)[Fuc(a1-4)]GlcNAc(b1-2)Man(a1-6)]Man(b1-4)GlcNAc(b1-4)[Fuc(a1-6)]GlcNAc
# Outline: as §1
# Gal(b1-4)Glc = biological target: Gal(b1-4)Glc
# Outline: as §1
# [14] = biological target: Gal(b1-4)GlcNAc(b1-2)[Gal(b1-4)GlcNAc(b1-4)]Man(a1-3)[Gal(b1-4)GlcNAc(b1-2)Man(a1-6)]Man(b1-4)GlcNAc(b1-4)GlcNAc
# Outline: as §1
# [15] = biological target: Gal(b1-4)GlcNAc(b1-3)Gal(b1-4)Glc
# Outline: as §1
# [16] = biological target: Gal(b1-4)GlcNAc(b1-3)Gal(b1-4)GlcNAc(b1-3)Gal(b1-4)GlcNAc(b1-2)Man(a1-3)[Gal(b1-4)GlcNAc(b1-3)Gal(b1-4)GlcNAc(b1-3)Gal(b1-4)GlcNAc(b1-2)Man(a1-6)]Man(b1-4)GlcNAc(b1-4)[Fuc(a1-6)]GlcNAc
# Outline: as §1
# [17] = biological target: Gal(b1-4)GlcNAc(b1-3)GalNAc
# Outline: as §1
# [18] = biological target: Gal(b1-4)GlcNAc(b1-6)Gal(b1-4)GlcNAc
# Outline: as §1
# Gal(b1-6)Gal = biological target: Gal(b1-6)Gal
# Outline: as §1
# Gal4S(b1-4)GlcNAc = biological target: Gal4S(b1-4)GlcNAc
# Outline: as §1
# GalNAc(b1-3)GalNAc = biological target: GalNAc(b1-3)GalNAc
# Outline: as §1
# GlcA(b1-3)GlcNAc = biological target: GlcA(b1-3)GlcNAc
# Outline: as §1
# [19] = biological target: GlcNAc(a1-4)Gal(b1-4)GlcNAc(b1-3)Gal(b1-4)[Fuc(a1-3)]GlcNAc(b1-3)Gal(b1-4)[Fuc(a1-3)]GlcNAc
# Outline: as §1
# [20] = biological target: GlcNAc(b1-3)Gal(b1-4)GlcNAc(b1-3)Gal(b1-4)GlcNAc(b1-2)Man(a1-3)[GlcNAc(b1-3)Gal(b1-4)GlcNAc(b1-3)Gal(b1-4)GlcNAc(b1-2)Man(a1-6)]Man(b1-4)GlcNAc(b1-4)GlcNAc
# Outline: as §1
# [21] = biological target: GlcNAc(b1-3)Gal(b1-4)GlcNAc(b1-3)Gal(b1-4)GlcNAc(b1-3)Gal(b1-4)GlcNAc(b1-3)Gal(b1-4)GlcNAc(b1-2)[GlcNAc(b1-3)Gal(b1-4)GlcNAc(b1-3)Gal(b1-4)GlcNAc(b1-3)Gal(b1-4)GlcNAc(b1-3)Gal(b1-4)GlcNAc(b1-6)]Man(a1-6)[GlcNAc(b1-3)Gal(b1-4)GlcNAc(b1-3)Gal(b1-4)GlcNAc(b1-3)Gal(b1-4)GlcNAc(b1-3)Gal(b1-4)GlcNAc(b1-2)Man(a1-3)]Man(b1-4)GlcNAc(b1-4)[Fuc(a1-6)]GlcNAc
# Outline: as §1
# [22] = biological target: GlcNAc(b1-3)[GlcNAc(b1-6)]Gal(b1-4)GlcNAc
# Outline: as §1
# [23] = biological target: GlcNAc(b1-4)GlcNAc(b1-4)GlcNAc
# Outline: as §1
# [24] = biological target: GlcNAc(b1-6)Gal(b1-4)GlcNAc
# Outline: as §1
# Kdn(a2-3)Gal(b1-4)Glc = biological target: Kdn(a2-3)Gal(b1-4)Glc
# Outline: as §1
# [25] = biological target: Man(a1-2)Man(a1-3)[Man(a1-2)Man(a1-6)]Man
# Outline: as §1
# MurNAc(b1-4)GlcNAc = biological target: MurNAc(b1-4)GlcNAc
# Outline: as §1
# Neu5Ac(a2-3)Gal = biological target: Neu5Ac(a2-3)Gal
# Outline: as §1
# [26] = biological target: Neu5Ac(a2-3)Gal(b1-3)GlcNAc(b1-4)Gal(b1-4)Glc
# Outline: as §1
# [27] = biological target: Neu5Ac(a2-3)Gal(b1-3)[Fuc(a1-4)]GlcNAc(b1-3)Gal(b1-4)[Fuc(a1-3)]GlcNAc
# Outline: as §1
# [28] = biological target: Neu5Ac(a2-3)Gal(b1-3)[Neu5Ac(a2-6)]GlcNAc(b1-3)[Fuc(a1-3)[Gal(b1-4)]GlcNAc(b1-6)]Gal(b1-4)Glc
# Outline: as §1
# [29] = biological target: Neu5Ac(a2-3)Gal(b1-3)]Neu5Ac(a2-3)Gal(b1-4)]GlcNAc
# Outline: as §1
# [30] = biological target: Neu5Ac(a2-3)Gal(b1-4)GlcNAc(b1-3)Gal(b1-4)GlcNAc(b1-6)[Gal(b1-3)]GalNAc
# Outline: as §1
# [31] = biological target: Neu5Ac(a2-3)Gal(b1-4)[Fuc(a1-3)]GlcNAc(b1-2)Man
# Outline: as §1
# [32] = biological target: Neu5Ac(a2-3)Gal(b1-4)[Fuc(a1-3)]GlcNAc(b1-3)Gal(b1-4)[Fuc(a1-3)]GlcNAc(b1-3)Gal(b1-4)[Fuc(a1-3)]GlcNAc
# Outline: as §1
# [33] = biological target: Neu5Ac(a2-3)Gal(b1-4)[Fuc(a1-3)]GlcNAc(b1-6)[Neu5Ac(a2-3)Gal(b1-3)]GalNAc
# Outline: as §1
# [34] = biological target: Neu5Ac(a2-6)Gal(b1-4)GlcNAc(b1-2)Man
# Outline: as §1
# [35] = biological target: Neu5Ac(a2-6)Gal(b1-4)GlcNAc(b1-3)Gal(b1-4)GlcNAc
# Outline: as §1
# [36] = biological target: Neu5Ac(a2-6)Gal(b1-4)GlcNAc(b1-3)Gal(b1-4)GlcNAc(b1-3)[Neu5Ac(a2-6)Gal(b1-4)GlcNAc(b1-3)Gal(b1-4)GlcNAc(b1-6)]GalNAc
# Outline: as §1
# [37] = biological target: Neu5Ac(a2-6)Gal(b1-4)GlcNAc(b1-3)Gal(b1-4)GlcNAc(b1-6)[Gal(b1-3)]GalNAc
# Outline: as §1
# [38] = biological target: Neu5Ac9Ac(a2-6)Gal(b1-4)GlcNAc
# Outline: as §1
# [39] = biological target: Neu5Gc(a2-8)Neu5Gc(a2-3)Gal(b1-4)GlcNAc(b1-3)Gal(b1-4)GlcNAc
# Outline: as §1
binder,measurement,setting,value
B1,glycan array binding signal (z-score),[1],-0.136
same,glycan array binding signal (z-score),[2],1.54
same,glycan array binding signal (z-score),[3],-0.136
same,glycan array binding signal (z-score),[4],0.196
same,glycan array binding signal (z-score),[5],0.104
same,glycan array binding signal (z-score),[6],-0.078
same,glycan array binding signal (z-score),[7],-0.072
same,glycan array binding signal (z-score),[8],-0.023
same,glycan array binding signal (z-score),[9],0.699
same,glycan array binding signal (z-score),Gal(a1-3)GalNAc,-0.118
same,glycan array binding signal (z-score),Gal(a1-4)Gal(b1-4)GlcNAc,1.8
same,glycan array binding signal (z-score),[10],22.9
same,glycan array binding signal (z-score),[11],2.92
same,glycan array binding signal (z-score),Gal(b1-2)Gal,-0.01
same,glycan array binding signal (z-score),[12],1.3
same,glycan array binding signal (z-score),[13],0.915
same,glycan array binding signal (z-score),Gal(b1-4)Glc,-0.096
same,glycan array binding signal (z-score),[14],-0.169
same,glycan array binding signal (z-score),[15],1.67
same,glycan array binding signal (z-score),[16],0.05
same,glycan array binding signal (z-score),[17],-0.12
same,glycan array binding signal (z-score),[18],-0.156
same,glycan array binding signal (z-score),Gal(b1-6)Gal,-0.146
same,glycan array binding signal (z-score),Gal4S(b1-4)GlcNAc,-0.113
same,glycan array binding signal (z-score),GalNAc(b1-3)GalNAc,-0.19
same,glycan array binding signal (z-score),GlcA(b1-3)GlcNAc,1
same,glycan array binding signal (z-score),[19],-0.101
same,glycan array binding signal (z-score),[20],0.024
same,glycan array binding signal (z-score),[21],0.006
same,glycan array binding signal (z-score),[22],-0.228
same,glycan array binding signal (z-score),[23],-0.131
same,glycan array binding signal (z-score),[24],0.019
same,glycan array binding signal (z-score),Kdn(a2-3)Gal(b1-4)Glc,-0.136
same,glycan array binding signal (z-score),[25],-0.153
same,glycan array binding signal (z-score),MurNAc(b1-4)GlcNAc,4.16
same,glycan array binding signal (z-score),Neu5Ac(a2-3)Gal,-0.099
same,glycan array binding signal (z-score),[26],-0.075
same,glycan array binding signal (z-score),[27],0.865
same,glycan array binding signal (z-score),[28],-0.114
same,glycan array binding signal (z-score),[29],0.01
same,glycan array binding signal (z-score),[30],-0.139
same,glycan array binding signal (z-score),[31],-0.12
same,glycan array binding signal (z-score),[32],-0.119
same,glycan array binding signal (z-score),[33],-0.152
same,glycan array binding signal (z-score),[34],-0.134
same,glycan array binding signal (z-score),[35],-0.069
same,glycan array binding signal (z-score),[36],-0.014
same,glycan array binding signal (z-score),[37],-0.112
same,glycan array binding signal (z-score),[38],-0.133
same,glycan array binding signal (z-score),[39],-0.129

# From the supplement of paper PMC8728848
